The campaign covered roughly 2,200 compounds. About 1,200 (55%) were called active. Cut-off not given; nearly all actives show IC50 up to about 92 µM. So high a share suggests a set chosen from earlier hits. The list shows a part of the results.

The nature of this assay: counter assay for TAg ATPase ADP read-out – biochemical, ADP-Hunter, fluorescence, counter-screen (AID 2501).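 Further: purified T antigen ATPase.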 To be noted: series mostly up to 100 µM. A general note: Counterscreens check selectivity or assay interference.
As usually defined, the IC50 is the midpoint of a concentration-inhibition curve. `O=C(Cc1nnc(NC(=O)c2ccccc2)s1)N/N=C\c1ccc(O)c(O)c1`: the IC50 was 1.55 µM (active).

For `COc1cccc(C2C([N+](=O)[O-])=C(N)Oc3cc(C)oc(=O)c32)c1` (stereo not drawn), the IC50 result is “inactive”.

With `CCNc1nc(NCC)nc(N/N=C/c2ccc(O)c(OC)c2)n1`, the IC50 was 5.21 µM (active).

`Cc1ccc(NC(=O)CNC(=O)c2cccs2)nc1`: the IC50 result was “inactive”.

With `COc1cc(/C=C2\C(=O)NN(c3ccccc3)C2=O)cc([N+](=O)[O-])c1O`, the IC50 was 59.3 µM (active).

`COc1cc(C(C)=O)ccc1OCC(O)Cn1nc(C)c(C(C)=O)c1C` (stereo not drawn): the IC50 is 49.1 µM (active).

For `Oc1cccc2cnccc12`, the IC50 was 5.53 µM (active).

`CN=c1scc(-c2ccco2)n1/N=C/c1ccc(O)c(O)c1`: the IC50 is 8.2 µM (active).

For `O=S1(=O)N=C(Nc2ccc(O)cc2)c2ccccc21`, the IC50 was 3.57 µM (active).

For the molecule `CCOc1ccc(/C=N/NC(=O)CSc2ccccn2)cc1O`, the IC50 is 2.66 µM (active).

In the case of `COc1ccc(S(=O)(=O)Nc2ccc(O)c3ccccc23)cc1`, the IC50 entry is “inactive”.

In the case of `CNc1ccc(/C=C(\C#N)C(=O)Nc2ccccn2)cc1[N+](=O)[O-]`, the IC50 entry was “inactive”.

For the molecule `CCCCSc1cc(C)nc(N)n1`, the IC50 result is “inactive”.

As for `Cc1nc(C)c(-c2csc(Nc3ccc(N)cc3)n2)s1`, the IC50 is 7.48 µM (active).

Take `COc1ccc(Nc2nc(-c3ccc4c(c3)NC(=O)CO4)cs2)cc1`: the IC50 entry was “inactive”.

In the case of `Nc1cc(S(=O)(=O)c2ccc(O)c(N)c2)ccc1O`, the IC50 is 3.9 µM (active).

Turning to `N#CC1=C(N)n2c(s/c(=C\c3ccco3)c2=O)=C(C#N)C1c1ccco1` (stereo not drawn), the IC50 result is “inactive”.

As for `NC(=O)Nc1ccc(Nc2ccccc2)cc1`, the IC50 is 4.72 µM (active).

As to `Oc1cc2c(cc1O)C1c3ccc(O)c(O)c3OCC1(O)C2` (stereo not drawn), the IC50 entry was “inactive”.

As to `Cc1cccc(N2NC(=O)/C(=C/c3ccc(-c4ccc(Cl)c(C(=O)O)c4)o3)C2=O)c1`, the IC50 is 31.9 µM (active).

In the case of `C=CCn1c(SCC(=O)NCC2CCCO2)nc2scc(-c3ccco3)c2c1=O` (stereo not drawn), the IC50 result was “inactive”.

As to `O=S(=O)(Nc1ccc(O)cc1)c1cccc2cccnc12`, the IC50 is 4.75 µM (active).

As to `CCn1c2ccccc2c2nnc(SCC(=O)N(C)C3CCS(=O)(=O)C3)nc21` (stereo not drawn), the IC50 result was “inactive”.

Consider `COc1ccc(N=c2scc(C)n2CCCN2CCCC2=O)cc1`, for which the IC50 was 6.36 µM (active).

As to `C/C(CC(=O)Nc1ccc2ccccc2c1)=N\NC(=O)c1ccc(O)c(O)c1`, the IC50 is 5.4 µM (active).

For the molecule `O=S(=O)(c1cccs1)N1CN(CC2CCCO2)c2nc3ccccc3nc21` (stereo not drawn), the IC50 result was “inactive”.

On to `Cc1c(CCC(=O)NCCCC(=O)O)c(=O)oc2cc3oc4c(c3cc12)CCCC4`, for which the IC50 entry is “inactive”.

Take `COc1ccc(NS(=O)(=O)c2ccc3c(c2)[C@H]2C=CC[C@H]2[C@@H](c2ccc(C(=O)O)cc2)N3)cc1`: the IC50 result was “inactive”.

The values above are taken from PubChem BioAssay AID2501 (Southern Research Specialized Biocontainment Screening …, 2010).
